Only some compounds are listed: those with a hit (about 5.7% of all), similar ones and a draw of the others.
HEK293 tox: qHTS of GLP-1 Receptor Inverse Agonists: Cytotox Screen | HEK293 cAMP-luciferase reporter cells, luminescence, 24 h | Potency, µM (series often up to 38.3 µM), for the others: top-dose activity change, negative = inhibition, hits mostly inhibitors | 410,000 tested, 0.13% active;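 further: loss of luciferase light is scored as toxicity; potency means the concentration at half of the fitted maximal effect; on the % scale 0 is the no-effect control and ±100 the full control effect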
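1536-well qHTS counterscreen of the MLSMR; 200 cells/uL, 12 h pre-incubation, 23 nL cpd, 24 h at 37 deg C 5% CO2, luciferase detection reagent, 12 min RT, luminescence. Inhibition = undesired.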
GLP1R inv ag: qHTS of GLP-1 Receptor Inverse Agonists (Inhibition Mode). Potency, µM (highest dose often 38.3 µM), without a hit: top-dose activity change, negative = inhibition, usual class: inhibitors. 410,000 tested, 1.6% active. HEK293 GLP-1R CRE-luciferase, luminescence, 24 h; GLP-1R form is constitutively active. Glucagon-like peptide 1 receptor (Homo sapiens), P43220; further: potency means the concentration at half of the fitted maximal effect; on the % scale 0 is the no-effect control and ±100 the full control effect; nearly all actives have a fitted effect of over 55% in size
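Seeding at 200 cells/uL, 12 h culture, 24 hr compound treatment, then luciferase reagent and a luminescence read; cells are HEK293 stably expressing a constitutively active GLP-1R plus cAMP-responsive luciferase.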
ClpP mod: qHTS Assay for Activators of ClpP; AID 651965, 2013; purified B. subtilis ClpP, FRET peptide cleavage, 20 min; Potency, µM (highest dose often 57.5 µM), for the others: at the highest dose activity change, negative = active; 340,000 tested, 1.9% active; active means well fitted falling curve with a large enough effect; inconclusive means small, poorly fitted or top-dose-only effect; inactive means no such curve, though single readings can be large or run the other way; further: potency means the concentration at half of the fitted maximal effect; the source files actives as falling curves though it sought activators and does not explain the sign; nearly all actives have a fitted effect of over 65% in size
Target sequence (P80244 whole entry, looked up): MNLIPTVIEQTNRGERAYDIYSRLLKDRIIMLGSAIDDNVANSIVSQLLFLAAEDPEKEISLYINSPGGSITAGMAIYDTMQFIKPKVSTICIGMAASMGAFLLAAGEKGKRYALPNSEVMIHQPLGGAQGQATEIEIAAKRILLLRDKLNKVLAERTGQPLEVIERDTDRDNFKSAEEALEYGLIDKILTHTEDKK
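Purified B. subtilis ClpP, 10 microg/mL final in Tris/HCl pH8 with KCl, BSA, glycerol and Tween-20, cleaved an Abz/nitrotyrosine-quenched decapeptide. Fluorescence (ex 320, em 430) was read at 0 and 20 min at room temperature. Delta was normalized to 5.8 microM ADEP and DMSO/no-enzyme controls.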
GLP1R ag: qHTS of GLP-1 Receptor Agonists | Potency, µM (top dose mostly 45.6 µM), for inactives: top-dose activation, hits mostly activators | HEK293 GLP-1R CRE-luciferase, luminescence, 4-6 h; cells express a hypersensitive GLP-1R form | 380,000 tested, 0.007% active; further: potency means the concentration at half of the fitted maximal effect; % of control where 0% means no effect
DRD3 agonist: qHTS of D3 Dopamine Receptor Agonist: qHTS | D(3) dopamine receptor (Homo sapiens), P35462 | D3R DiscoveRx beta-arrestin cells, luminescence, 90 min | max activation, % | 410,000 tested, 0.58% active | AID 652048, 2013; in the data active means max activation above about 30%; further: 0% is about no effect
Target sequence (P35462 whole entry, looked up): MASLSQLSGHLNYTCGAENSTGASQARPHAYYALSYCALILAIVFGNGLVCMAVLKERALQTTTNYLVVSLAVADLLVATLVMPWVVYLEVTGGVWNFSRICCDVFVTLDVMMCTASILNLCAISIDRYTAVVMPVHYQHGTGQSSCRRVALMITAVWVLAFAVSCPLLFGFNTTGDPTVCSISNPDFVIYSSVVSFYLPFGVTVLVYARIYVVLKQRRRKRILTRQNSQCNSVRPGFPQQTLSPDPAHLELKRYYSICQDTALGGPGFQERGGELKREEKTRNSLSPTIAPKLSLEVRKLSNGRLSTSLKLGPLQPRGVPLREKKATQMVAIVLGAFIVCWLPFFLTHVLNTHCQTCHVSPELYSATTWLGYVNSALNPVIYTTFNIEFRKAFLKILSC
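Cells at 1500/well, incubated overnight, then treated with pinned compounds (dopamine as control) for 90 min at 37 degrees C. DiscoveRx reagent added for 30 - 60 minutes at room temperature; luminescence read.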
D3 antag: qHTS of D3 Dopamine Receptor Antagonist: qHTS. D(3) dopamine receptor (Homo sapiens), P35462. D3R cells, DiscoveRx beta-arrestin luminescence, antagonist mode; active compounds read low. max response, negative = inhibition, %. 360,000 tested, 2.5% active; in the data active means max response below about -50%; inconclusive means no clear call, values can overlap the other calls; further: on the % scale 0 is the no-effect control and ±100 the full control effect
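Cells expressing the human receptor were seeded at 1500 cells/well, incubated overnight at 37 degrees C in 5% CO2, then exposed to library compounds with dopamine controls for 90 minutes at 37 degrees C before luminescent detection.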
The depositor's hits bear a star. Unless noted, the call rests on the fitted dose curve; in most records, active means well fitted curve in the direction sought with a large enough effect; inconclusive means small, poorly fitted or top-dose-only effect, or another doubt; inactive means no such curve, though single readings can be large; an effect the other way counts as inactive or inconclusive.

Results for CC(C)=CCC/C(C)=C/CC/C(C)=C/CCC1(C)CCc2cc(O)ccc2O1 (centres undefined) ?
ClpP mod: -2%

Results for Cc1cc(C)nc(NS(=O)(=O)c2ccc(NC(=O)c3cccc(N4C(=O)CCC4=O)c3)cc2)n1 ?
HEK293 tox: 28%; GLP1R inv ag: 23%; ClpP mod: -2%; GLP1R ag: 6%; DRD3 agonist: -8; D3 antag: -59*

How did COc1cc(NC(=O)CSc2nc(=O)n(CCCN3CCOCC3)c3c2CCC3)cc(OC)c1 do in these assays?
HEK293 tox: 11%; GLP1R inv ag: 3%; ClpP mod: 25µM*; GLP1R ag: 0%; DRD3 agonist: 3; D3 antag: 28

Results for Cc1ccc(C)c(SCC(=O)NC(=O)NC2CCCC2)c1 ?
HEK293 tox: 2%; GLP1R inv ag: 11µM*; ClpP mod: 0%; GLP1R ag: -4%; DRD3 agonist: -8; D3 antag: -15

How did CC1(C(=O)NS(=O)(=O)c2ccccc2)CCN1C(=O)CC1CC1 (centres undefined) do in these assays?
HEK293 tox: -1%; GLP1R inv ag: 27%; ClpP mod: -1%; GLP1R ag: -6%; DRD3 agonist: 2; D3 antag: 14

How did c1cc2c(cc1Cn1cnnn1)OCO2 do in these assays?
HEK293 tox: 10%; GLP1R inv ag: 3%; ClpP mod: 3%; GLP1R ag: 4%; DRD3 agonist: -7; D3 antag: -57*

What do the screens show for `O=C(NCCc1ccccc1)C1CCN(S(=O)(=O)c2cccc3nsnc23)CC1`?
HEK293 tox: -10%; GLP1R inv ag: 14%; ClpP mod: -2%; GLP1R ag: -5%; DRD3 agonist: 1; D3 antag: -20

How did O=c1c2c(nc3cc(-c4ccc(F)cc4)[nH]n13)CCC2 do in these assays?
HEK293 tox: -25%; GLP1R inv ag: -22%; ClpP mod: 6.3µM*; GLP1R ag: -2%; DRD3 agonist: -9; D3 antag: -20

How did CC1(C(=O)NCc2ccccc2)CSCC(=O)N1C1CCN(Cc2ccccc2)CC1 (centres undefined) do in these assays?
HEK293 tox: 2%; GLP1R inv ag: -15%; ClpP mod: 1%; DRD3 agonist: -22; D3 antag: -17

How did COc1ccc2oc(C(=O)Nc3nc4ccc(S(C)(=O)=O)cc4s3)c(C)c2c1 do in these assays?
HEK293 tox: -1%; GLP1R inv ag: 21%; ClpP mod: 16µM*; GLP1R ag: 7%; DRD3 agonist: 2; D3 antag: 18

Results for CCOC(=O)c1ccc(NC(=O)c2cnn(-c3ccc(C)cc3C)c2C2CCN(C(=O)OC(C)(C)C)CC2)cc1 ?
HEK293 tox: 0%; GLP1R inv ag: inconclusive; ClpP mod: -20%; DRD3 agonist: 5

How did CNc1nn(-c2cccc(Cl)c2)nc1N do in these assays?
HEK293 tox: -19%; GLP1R inv ag: inconclusive; ClpP mod: 32µM*; GLP1R ag: 12%; DRD3 agonist: -7; D3 antag: -27

Results for Cc1nc2ccccc2c2oc(C(=O)NCCCN3CCCC(C)C3)cc12 (centres undefined) ?
HEK293 tox: inconclusive; GLP1R inv ag: inconclusive; ClpP mod: inconclusive; GLP1R ag: -2%; DRD3 agonist: -17; D3 antag: -77*

How did CCOC(=O)CNc1c(-c2ccc(Cl)cc2)nc2cnccn12 do in these assays?
HEK293 tox: inactive; GLP1R inv ag: 0%; ClpP mod: 28µM*; GLP1R ag: 2%; DRD3 agonist: 6; D3 antag: 39

What do the screens show for `CCN1CCN(C(=S)Nc2cccc(Cl)c2)CC1`?
HEK293 tox: -22%; GLP1R inv ag: -16%; ClpP mod: -4%; GLP1R ag: 0%; DRD3 agonist: -2; D3 antag: -6

Results for O=C(/C=C/c1cccc([N+](=O)[O-])c1)c1ccco1 ?
HEK293 tox: 4%; GLP1R inv ag: 4%; ClpP mod: -2%; GLP1R ag: -5%; DRD3 agonist: -13; D3 antag: inconclusive

How did COc1cccc(-c2cn3nc4c(nc3n2)CCCC4)c1 do in these assays?
HEK293 tox: 295%; GLP1R inv ag: 2.5µM*; ClpP mod: -8%; GLP1R ag: -34%; DRD3 agonist: -9; D3 antag: 0

How did CSc1nc(NCc2ccccc2)c2c3c(sc2n1)CN(C)CC3 do in these assays?
HEK293 tox: 23%; GLP1R inv ag: 1%; ClpP mod: 14µM*; GLP1R ag: 5%; DRD3 agonist: 0; D3 antag: -76*

What do the screens show for `CCOC(=O)CSc1ccc(-c2nc3ccccc3[nH]2)cn1`?
HEK293 tox: 28%; GLP1R inv ag: 1%; ClpP mod: 32µM*; GLP1R ag: -2%; DRD3 agonist: -1; D3 antag: -14

What do the screens show for `CC(=O)c1cc(C)ccc1OC(=O)CCN1C(=O)C2C3c4ccccc4C(c4ccccc43)C2C1=O` (centres undefined)?
HEK293 tox: -11%; GLP1R inv ag: 1%; ClpP mod: 1%; GLP1R ag: -16%; DRD3 agonist: 38*; D3 antag: 8

How did CC(C)c1cnc2c(c1SCC(=O)NCc1ccccc1Cl)c(=O)n(C)c(=O)n2C do in these assays?
HEK293 tox: -3%; GLP1R inv ag: 8%; ClpP mod: 0%; DRD3 agonist: 2

How did Cc1ccc(OCCCn2c(-c3ccc(Cl)cc3)nc3ccccc3c2=O)c(C)c1 do in these assays?
HEK293 tox: 10%; GLP1R inv ag: 10%; ClpP mod: -6%; DRD3 agonist: -7

How did C[C@@H]1CN([C@@H](C)CO)C(=O)CCCn2nncc2CO[C@@H]1CN(C)C(=O)Nc1cccc(Oc2ccccn2)c1 do in these assays?
HEK293 tox: -4%; GLP1R inv ag: 16%; ClpP mod: 1%; GLP1R ag: 0%; DRD3 agonist: 5; D3 antag: 26
